These results are taken from PubChem BioAssay (NCATS).

Results filed as inconclusive are left out. Entries that show only a call come without a potency. Active and inactive are the calls of the source. Calls follow the shape of the dose curve; as a rule, active = well fitted curve in the direction sought with a large enough effect; inconclusive = small, poorly fitted or top-dose-only effect, or another doubt; inactive = no such curve, though single readings can be large; an effect the other way counts as inactive or inconclusive.

Chain of Arylsulfatase A (Homo sapiens) (P15289 whole entry, looked up): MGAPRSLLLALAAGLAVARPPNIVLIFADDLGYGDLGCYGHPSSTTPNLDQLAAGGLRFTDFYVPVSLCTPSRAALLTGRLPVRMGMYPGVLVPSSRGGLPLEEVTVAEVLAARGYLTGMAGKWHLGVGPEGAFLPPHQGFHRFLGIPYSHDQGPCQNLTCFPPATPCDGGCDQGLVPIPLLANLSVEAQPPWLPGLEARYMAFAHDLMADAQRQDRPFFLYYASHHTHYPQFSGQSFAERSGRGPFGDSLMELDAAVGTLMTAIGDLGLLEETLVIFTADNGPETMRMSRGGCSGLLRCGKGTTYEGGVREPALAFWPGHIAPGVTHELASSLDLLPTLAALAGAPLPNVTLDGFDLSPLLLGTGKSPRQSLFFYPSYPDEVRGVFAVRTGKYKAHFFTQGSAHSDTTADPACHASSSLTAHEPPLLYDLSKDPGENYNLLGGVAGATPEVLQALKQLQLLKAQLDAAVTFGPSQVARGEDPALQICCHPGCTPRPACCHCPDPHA

For the first test, the target named is Arylsulfatase A (Homo sapiens) (UniProt P15289). The test can be described thus: qHTS screen for enhancers of Arylsulfatase A (ASA1): LOPAC Validation Assay (AID 720538). Also: potency is read from the fitted curve at half-maximal effect. As to conditions: ASA enzyme activity, LOPAC qHTS enhancer assay; series mostly up to 57.5 µM. In outline:
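Enhancer assay in patient-derived MLD fibroblasts carrying ASA-I179S: 48 h compound exposure at 37 C, then 14 h room-temperature pNCS turnover (0.5 mM final) in lysis buffer. Read by fluorescence at 525/598 nm after NaOH stop.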
A general note: Quantitative high-throughput screening tests each substance at several concentrations.
`CC(C)NNC(=O)c1ccncc1`: the Potency entry was “inactive”.

With `COC(=O)C1=C(C)NC(C)=C(C(=O)OCCN(C)Cc2ccccc2)C1c1cccc([N+](=O)[O-])c1` (stereo not given), the Potency entry was “inactive”.

Regarding `OCCN1CCN(CCCN2c3ccccc3C=Cc3ccccc32)CC1`, the Potency result is “inactive”.

As to `CN(C(=O)CCCOc1ccc2[nH]c(=O)ccc2c1)C1CCCCC1`, the Potency result is “inactive”.

With `CC(C)(C)NCC(O)c1cc(O)cc(O)c1` (stereo not given), the Potency result was “inactive”.

On to `CCCOc1ccccc1-c1nc2n[nH]nc2c(=O)[nH]1`, for which the Potency result is “inactive”.

On to `CC(=O)Oc1cc(C(C)C)c(OCCN(C)C)cc1C`, for which the Potency result is “inactive”.

Consider `CCCCNc1ccc(C(=O)OCCN(C)C)cc1`, for which the Potency result was “inactive”.

In the case of `CC(C)[N+](C)(CCOC(=O)C1c2ccccc2Oc2ccccc21)C(C)C`, the Potency entry was “inactive”.

Take `Nc1c2c(nc3ccccc13)CCCC2O` (stereo not given): the Potency result was “inactive”.

On to `COCCOC(=O)C1=C(C)NC(C)=C(C(=O)OC(C)C)C1c1cccc([N+](=O)[O-])c1` (stereo not given), for which the Potency entry is “inactive”.

In the case of `CN1C[C@H](C(=O)N[C@]2(C)O[C@@]3(O)[C@@H]4CCCN4C(=O)[C@H](Cc4ccccc4)N3C2=O)C[C@@H]2c3cccc4[nH]cc(c34)C[C@H]21`, the Potency result is “inactive”.

Turning to `CC(C(=O)O)c1ccc(CC2CCCC2=O)cc1` (stereo not given), the Potency entry is “inactive”.

Take `CCCN(CCC)C(=O)C(CCC(=O)O)NC(=O)c1ccccc1` (stereo not given): the Potency entry is “inactive”.

On to `O=C(O)CP(=O)(O)O`, for which the Potency entry was “inactive”.

As to `CN(C)CCOC(=O)COc1ccc(Cl)cc1`, the Potency result was “inactive”.

For `Cc1ccc(=O)n(-c2ccccc2)c1`, the Potency result is “inactive”.

On to `C[n+]1cc2c3c(ccc2c2ccc4cc5c(cc4c21)OCO5)OCO3`, for which the Potency result was “inactive”.

For the compound `CCOC(=O)C1=C(C)NC(C)=C(C(=O)OC)C1c1cccc([N+](=O)[O-])c1` (stereo not given), the Potency result was “inactive”.

`N[C@@H](COP(=O)(O)O)C(=O)O`: the Potency entry was “inactive”.

Turning to `COC(=O)[C@@H](N)Cc1ccc(O)c(O)c1`, the Potency was 33.8 µM (active).

Turning to `CCOC(=O)C1=C(C)NC(C)=C(C(=O)OC)C1c1cccc(Cl)c1Cl` (stereo not given), the Potency result is “inactive”.

For the compound `Cc1ccc(Cl)c(Nc2ccccc2C(=O)O)c1Cl`, the Potency entry was “inactive”.

For `COCCCC/C(=N\OCCN)c1ccc(C(F)(F)F)cc1`, the Potency result is “inactive”.

With `CCN1CCc2nc(N)oc2CC1`, the Potency entry is “inactive”.

`CCC(=O)c1ccc2c(c1)N(CCCN(C)C)c1ccccc1S2`: the Potency result is “inactive”.

For `O=C(CCCN1CCC(O)(c2cccc(C(F)(F)F)c2)CC1)c1ccc(F)cc1`, the Potency entry is “inactive”.

Consider `CC(N=C(NC#N)Nc1ccncc1)C(C)(C)C` (stereo not given), for which the Potency result was “inactive”.

For the compound `CNCCC(Oc1ccccc1OC)c1ccccc1` (stereo not given), the Potency entry was “inactive”.

On to `NC(N)=N/N=C/c1c(Cl)cccc1Cl`, for which the Potency result was “inactive”.

For the compound `CNCCCN1c2ccccc2CCc2ccccc21`, the Potency is 21.3 µM (active).

On to `CCN(CC)CCCN(c1ccccc1)C1Cc2ccccc2C1`, for which the Potency result was “inactive”.

For the compound `OC(CCN1CCCCC1)(c1ccccc1)C1CCCCC1` (stereo not given), the Potency result is “inactive”.

Take `CCn1ccnc1CC1COc2ccccc2O1` (stereo not given): the Potency entry was “inactive”.

For `CN/C(=C\[N+](=O)[O-])NCCSCc1ccc(CN(C)C)o1`, the Potency result was “inactive”.

Tested on in a further test: not listed separately
The test can be described thus: qHTS for compounds that reverse cellular toxicity of Amyloid beta (A-beta) peptide in yeast: LOPAC Validation Assay (AID 720559). The following applies: yeast expressing A-beta; series mostly up to 46.1 µM. In outline:
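Rescue of A-beta toxicity was scored as yeast growth by 600 nm absorbance after 48 hr at 30 C with compound. Normalization used DMSO (negative) and equimolar ferric chloride plus clioquinol (positive).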
Regarding `CC(C)NNC(=O)c1ccncc1`, the compound was classed as inactive.

Turning to `COC(=O)C1=C(C)NC(C)=C(C(=O)OCCN(C)Cc2ccccc2)C1c1cccc([N+](=O)[O-])c1` (stereo not given), the call was inactive.

With `OCCN1CCN(CCCN2c3ccccc3C=Cc3ccccc32)CC1`, the outcome was inactive.

In the case of `CN(C(=O)CCCOc1ccc2[nH]c(=O)ccc2c1)C1CCCCC1`, the call was inactive.

Consider `CC(C)(C)NCC(O)c1cc(O)cc(O)c1` (stereo not given), for which the compound was called inactive.

For the compound `CCCOc1ccccc1-c1nc2n[nH]nc2c(=O)[nH]1`, the result was inactive.

On to `CC(=O)Oc1cc(C(C)C)c(OCCN(C)C)cc1C`, for which the outcome was inactive.

For `CCCCNc1ccc(C(=O)OCCN(C)C)cc1`, the result was inactive.

For `CC(C)[N+](C)(CCOC(=O)C1c2ccccc2Oc2ccccc21)C(C)C`, the call was inactive.

Consider `Nc1c2c(nc3ccccc13)CCCC2O` (stereo not given), for which the call was inactive.

Consider `COCCOC(=O)C1=C(C)NC(C)=C(C(=O)OC(C)C)C1c1cccc([N+](=O)[O-])c1` (stereo not given), for which the outcome was inactive.

Regarding `CN1C[C@H](C(=O)N[C@]2(C)O[C@@]3(O)[C@@H]4CCCN4C(=O)[C@H](Cc4ccccc4)N3C2=O)C[C@@H]2c3cccc4[nH]cc(c34)C[C@H]21`, the compound was called inactive.

Turning to `CC(C(=O)O)c1ccc(CC2CCCC2=O)cc1` (stereo not given), the call was inactive.

With `CCCN(CCC)C(=O)C(CCC(=O)O)NC(=O)c1ccccc1` (stereo not given), the outcome was inactive.

Regarding `O=C(O)CP(=O)(O)O`, the result was inactive.

Turning to `CN(C)CCOC(=O)COc1ccc(Cl)cc1`, the result was inactive.

Regarding `Cc1ccc(=O)n(-c2ccccc2)c1`, the call was inactive.

As for `C[n+]1cc2c3c(ccc2c2ccc4cc5c(cc4c21)OCO5)OCO3`, the compound was classed as inactive.

Consider `CCOC(=O)C1=C(C)NC(C)=C(C(=O)OC)C1c1cccc([N+](=O)[O-])c1` (stereo not given), for which the result was inactive.

Turning to `N[C@@H](COP(=O)(O)O)C(=O)O`, the compound was classed as inactive.

In the case of `COC(=O)[C@@H](N)Cc1ccc(O)c(O)c1`, the outcome was inactive.

Regarding `CCOC(=O)C1=C(C)NC(C)=C(C(=O)OC)C1c1cccc(Cl)c1Cl` (stereo not given), the call was inactive.

On to `Cc1ccc(Cl)c(Nc2ccccc2C(=O)O)c1Cl`, for which the compound was called inactive.

Turning to `COCCCC/C(=N\OCCN)c1ccc(C(F)(F)F)cc1`, the call was inactive.

Regarding `CCN1CCc2nc(N)oc2CC1`, the compound was called inactive.

As to `CCC(=O)c1ccc2c(c1)N(CCCN(C)C)c1ccccc1S2`, the compound was called inactive.

As for `O=C(CCCN1CCC(O)(c2cccc(C(F)(F)F)c2)CC1)c1ccc(F)cc1`, the result was inactive.

In the case of `CC(N=C(NC#N)Nc1ccncc1)C(C)(C)C` (stereo not given), the outcome was inactive.

For `CNCCC(Oc1ccccc1OC)c1ccccc1` (stereo not given), the result was inactive.

Regarding `NC(N)=N/N=C/c1c(Cl)cccc1Cl`, the outcome was inactive.

Turning to `CNCCCN1c2ccccc2CCc2ccccc21`, the call was inactive.

`CCN(CC)CCCN(c1ccccc1)C1Cc2ccccc2C1`: the result was inactive.

Take `OC(CCN1CCCCC1)(c1ccccc1)C1CCCCC1` (stereo not given): the call was inactive.

As to `CCn1ccnc1CC1COc2ccccc2O1` (stereo not given), the result was inactive.

For `CN/C(=C\[N+](=O)[O-])NCCSCc1ccc(CN(C)C)o1`, the call was inactive.
